For 56 molecules, inhibition results are on record in PubChem BioAssay AID686940 (The Scripps Research Institute Molecular Screening Center, 2013).

For orientation: inhibition means the drop in the measured response relative to a control, in per cent.

In all, about 370,000 compounds went through this assay and about 2,600 (0.7%) were called active.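 The calls were made as follows: active = inhibition above a per-plate cutoff, mean inhibition of test wells between control levels plus 3 SD (cut at about 38% in these data); inactive = the rest.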 The sample as a whole holds a higher share of actives than the screen did.

For the assay, the target named is COUP transcription factor 2 (Homo sapiens) (UniProt P24468). In words: NR2F2 transcriptional activity inhibitors, primary screen, cell-based, luciferase reporter, HEK293T, luminescence (AID 686940).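 Also: cells cotransfected with COUP-TFII expression vector driving the NGFI-A reporter; 0% = median of COUP-TF2 test wells and 100% = reporter-only cells.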 Conditions: HEK293T NGFI-A luciferase reporter, at 8.6 µM, active compounds read high.
COUP transcription factor 2 (Homo sapiens), sequence (P24468 whole entry, looked up): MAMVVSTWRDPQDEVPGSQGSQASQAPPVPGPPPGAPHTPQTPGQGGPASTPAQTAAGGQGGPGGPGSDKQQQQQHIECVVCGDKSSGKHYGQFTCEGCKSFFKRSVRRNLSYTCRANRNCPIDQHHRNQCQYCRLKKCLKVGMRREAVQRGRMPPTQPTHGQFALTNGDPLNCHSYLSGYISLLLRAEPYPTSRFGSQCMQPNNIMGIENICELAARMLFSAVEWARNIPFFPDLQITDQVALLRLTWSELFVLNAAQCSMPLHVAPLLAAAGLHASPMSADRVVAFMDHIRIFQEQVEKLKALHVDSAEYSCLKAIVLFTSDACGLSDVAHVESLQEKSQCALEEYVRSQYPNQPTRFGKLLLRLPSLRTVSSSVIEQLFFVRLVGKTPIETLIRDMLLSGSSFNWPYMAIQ
For the molecule `Cc1ccc(NC(=O)C2CC(=O)N(c3ccc4c(c3)OCCO4)C2)cc1S(=O)(=O)N1CCCCCC1` (stereo unspecified), the inhibition is 42.3% (active). Under `CCn1c(SCC(C)=O)nc2sc3c(c2c1=O)CCCC3` stands -12% (inactive). Under `Cc1ccc(C)c(N2CCN(C(=O)Cn3ncn4cccc4c3=O)CC2)c1` stands 10.1% (inactive). The same measure for `COc1cccc(CNc2ncc(-c3ccccc3)n2C)c1`: -0.1% (inactive); for `O=C(CC(O)(C(F)(F)F)C(F)(F)F)Nc1ccc(Cl)c(Cl)c1`: 74.9% (active); for `COC(=O)c1cccc(Cn2ccc3ccc(-c4ccc5ccn(C(=O)c6ccccc6C)c5c4)cc32)c1`: -1.59% (inactive). In the case of `Fc1ccc(COc2cccc(-c3n[nH]c(=S)o3)c2)cc1`, the inhibition was -3.8% (inactive). Under `O=S1(=O)c2ccc(Br)cc2OC[C@@H](Cc2ccccc2)N1Cc1cn(Cc2ccco2)nn1` stands 8.82% (inactive). On to `CCOC(=O)C1CCN(C(=O)C(C)(C)NC(=O)Nc2ccc(F)c(F)c2)CC1`, for which the inhibition is -2.96% (inactive). Take `COc1ccc(C#CCNCc2ccc(OC)cc2OC)cc1`: the inhibition was -3.51% (inactive). Take `O=C(CN1CCC(NC(=O)NCc2ccccc2)CC1)Nc1ccc2c(c1)OCCO2`: the inhibition is -8.81% (inactive). Take `C=CCNc1ncnc2ccc(Br)cc12`: the inhibition is 48.3% (active). The same measure for `Cc1ccccc1NC(=O)COC(=O)c1ccc(Sc2ncn[nH]2)c([N+](=O)[O-])c1`: 13.4% (inactive); for `O=C(Nc1ccc(N2CCOCC2)c(Cl)c1)c1ccc(S(=O)(=O)N2CCOCC2)cc1`: 6.88% (inactive); for `COP(=O)(O)CNC(=O)OCc1ccccc1`: -0.48% (inactive). As for `N[C@@H](Cc1ccccc1)C(=O)N1CCC[C@@H]1C(=O)N1CCC2CCN(S(=O)(=O)c3ccccc3)CC21` (stereo partly specified), the inhibition was 2.4% (inactive). Under `COc1ccc(OC)c(CNC(=O)Cn2nc(C)c3c(C)n(-c4ccc(C)cc4)nc3c2=O)c1` stands 39.4% (active). Under `OC[C@@H]1CN(C2CCCC2)C[C@H](n2cnc3c(NC4CCC4)ncnc32)O1` stands -25.3% (inactive). The same measure for `CCOC(=O)CNc1nc(Cl)nc(Nc2ccc(OC)cc2OC)n1`: 9.09% (inactive); for `C=CCN1C(=O)[C@@H](CC(=O)NCCCOCCCC)[C@]2(C(=O)OCC)CCCCC/C=C/12`: -5.26% (inactive). Turning to `O=C(NCc1cccs1)C1CCCN(S(=O)(=O)c2ccc([N+](=O)[O-])cc2)C1` (stereo unspecified), the inhibition is -10.3% (inactive). Under `CCCCCCCCn1c2c(c(=N)c3c1CCC3)CCCC2` stands 84.5% (active); under `O=C(Nc1ccc(Cl)c(Cl)c1)N1CC=C(c2ccccc2)CC1`, -16.9% (inactive); under `O=C(NC1CCC1)c1ccc(C#Cc2cccc(F)c2)c[n+]1[O-]`, 0.7% (inactive). Under `COc1ccc(-c2csc3ncnc(N4CCN(S(=O)(=O)c5cccc(F)c5)CC4)c23)cc1` stands -7.61% (inactive). The same measure for `C[C@H](C(=O)N(C)c1ccccc1)[C@@H](O)c1ccc2ccccc2c1`: 10.2% (inactive). As for `Cc1ccc(NC(=O)Cn2cnc3c(OCc4ccccc4)ncnc32)cc1C`, the inhibition is 2.95% (inactive).

Take `CCCOc1ccc(F)cc1-c1cc(C(=O)Nc2ccc(F)cc2)[nH]n1`: the inhibition was -7.05% (inactive). Under `Cc1ccc(-n2c(SCC(=O)N3c4ccccc4Sc4ccccc43)nnc2-c2ccncc2)cc1` stands 6.33% (inactive); under `Cc1ccc2nc(-c3ccc(Br)cc3)cn2c1`, 46.6% (active). Under `O=C(Nc1nnc([C@H]2C[C@H](O)[C@@H](CO)O2)s1)c1cccc(Cl)c1` stands 7.36% (inactive); under `Cc1cc(C)cc(NC(=O)N2CCC(N(C)CCC(C)C)CC2)c1`, 1.48% (inactive); under `Cc1nn(CC(=O)N2CCCCC2)c(=O)c2nn(-c3ccccc3)c(C)c12`, -1.99% (inactive). The same measure for `COCC(C)n1c(SCC(=O)NC2CCCCC2C)nc2ccccc2c1=O` (stereo unspecified): 1.47% (inactive); for `CCOC(=O)c1ccc(NC(=O)CCn2c(=O)oc3ccccc32)cc1`: 6.76% (inactive); for `CCCCNc1nc2c(c(=O)n(C)c(=O)n2C)n1Cc1cccc(OC)c1`: 53.5% (active). In the case of `CN1OC[C@@H]2CN(S(=O)(=O)c3cccc(C(F)(F)F)c3)[C@H](c3ccc(-c4cc5ccccc5o4)cc3)C[C@@H]21`, the inhibition was 44.1% (active). The same measure for `COC(=O)[C@]12C[C@H](CC(=O)NCC34CC5CC(CC(C5)C3)C4)C(=O)N(Cc3ccc(Cl)cc3Cl)C1=C[C@H](COCc1ccccc1)O[C@@H]2C`: -8.65% (inactive); for `O=C1C=C(c2cccc(Cl)c2O)C[C@@H](c2ccc(F)cc2)C1`: 4.63% (inactive). Consider `CCOC(=O)c1csc(NC(=O)Nc2cccc(OC)c2)n1`, for which the inhibition is -7.28% (inactive). For the molecule `C=CCN1C(=O)[C@@H](CC(=O)NCC2CCCCC2)[C@]2(C(=O)OC)CCCCC=C12`, the inhibition is 2.77% (inactive). Under `COCCCNC(=O)C[C@H]1C[C@@]2(C(=O)OC)C(=C[C@H](C(C)(C)C)O[C@@H]2C)N(Cc2ccc(Cl)cc2Cl)C1=O` stands 6.74% (inactive); under `O=C(Nc1ccccc1Cl)/C(Cl)=C(\Cl)S(=O)c1ccccc1` (stereo unspecified), 99% (active). Under `O=C1CC[C@@H](COc2ccc3[nH]cc(-c4ccccc4)c3c2-c2ccccc2)N1` stands -9.36% (inactive); under `C[C@@H]1CN([C@@H](C)CO)C(=O)c2cccc(NC(=O)Nc3cccc4ccccc34)c2O[C@H]1CN(C)S(=O)(=O)c1ccccc1F`, 11.9% (inactive); under `COc1ccc(C2CC=C(C(=O)O)C(c3ccccc3F)N2S(=O)(=O)c2ccc(C)cc2)cc1OC` (stereo unspecified), 13% (inactive). As for `CCOC(=O)C1CCN(C(=O)C(C)(C)NC(=O)Nc2ccccc2Cl)CC1`, the inhibition is 25.7% (inactive). Under `Cc1ccc(Cn2cc(CN3[C@@H](C)COc4cc(Br)ccc4S3(=O)=O)nn2)cc1` stands 7.53% (inactive). The same measure for `COc1cccc(N(C)C(=O)[C@@H](C)[C@@H](O)c2ccc3ccccc3c2)c1`: -11.8% (inactive); for `COc1ccc(S(=O)(=O)N2CCCC(C(=O)N3CCN(C)CC3)C2)cc1C` (stereo unspecified): -0.76% (inactive); for `CC(C)(C)c1ccc(Oc2ccc(N)cc2)cc1`: 100% (active). For the molecule `COC(=O)C1CN(Cc2cn(Cc3ccc(F)cc3)nn2)CCS(=O)(=O)N1Cc1ccc(Cl)cc1` (stereo unspecified), the inhibition was 7.03% (inactive). The same measure for `CC(NC(=O)CCC(=O)N1CCN(S(=O)(=O)c2ccc(Cl)cc2)CC1)c1ccccc1` (stereo unspecified): -14.9% (inactive); for `Cn1nccc1C(=O)NC1CCCc2c1cnn2-c1ccc(F)cc1F` (stereo unspecified): 60.9% (active); for `Cc1cc(C(=O)CSc2nc(N)cc(=O)[nH]2)c(C)n1-c1cccc(F)c1`: 27.2% (inactive). The same measure for `C#CCN([C@H](C(=O)OC)C(C)CC)S(=O)(=O)c1ccccc1Br` (stereo partly specified): -21.6% (inactive).
